# Measured values reported in the supplement of paper PMC9694430.
# Columns and labels:
# Test in all cases: thermal shift delta Tm vs DMSO control; higher = stronger stabilization (binding)
# Details in all cases: 12.5 µM; protein concentration 2 µM
# LOC_OS01G01410-cb001 = test system: LOC_OS01G01410-cb001
# How it was run: (§1)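 Purified, E. coli-expressed rice kinase domain constructs were tested by differential scanning fluorimetry in 96-well plates: 19.5 μl of 2 μM kinase in 100 mM potassium phosphate pH 7.5, 150 mM NaCl, 10% glycerol, 5 × SYPRO Orange, plus compound in DMSO. Fluorescence was read from 25°C to 95°C at 0.05°C/s. Melting temperatures came from Boltzmann fits, and the shift is the triplicate mean relative to protein with DMSO alone.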
# LOC_OS01G02750-cb003 = test system: LOC_OS01G02750-cb003
# How it was run: as §1
# LOC_OS01G10900-cb004 = test system: LOC_OS01G10900-cb004
# How it was run: as §1
# LOC_OS01G13800-cb001 = test system: LOC_OS01G13800-cb001
# How it was run: as §1
# LOC_OS01G14860-cb001 = test system: LOC_OS01G14860-cb001
# How it was run: as §1
# LOC_OS01G21960-cb002 = test system: LOC_OS01G21960-cb002
# How it was run: as §1
# LOC_OS01G39600-cb002 = test system: LOC_OS01G39600-cb002
# How it was run: as §1
# LOC_OS01G48390-cb002 = test system: LOC_OS01G48390-cb002
# How it was run: as §1
# LOC_OS01G51400-cb002 = test system: LOC_OS01G51400-cb002
# How it was run: as §1
# LOC_OS01G52050-cb004 = test system: T1, LOC_OS01G52050-cb004
# T1 sequence (whole entry): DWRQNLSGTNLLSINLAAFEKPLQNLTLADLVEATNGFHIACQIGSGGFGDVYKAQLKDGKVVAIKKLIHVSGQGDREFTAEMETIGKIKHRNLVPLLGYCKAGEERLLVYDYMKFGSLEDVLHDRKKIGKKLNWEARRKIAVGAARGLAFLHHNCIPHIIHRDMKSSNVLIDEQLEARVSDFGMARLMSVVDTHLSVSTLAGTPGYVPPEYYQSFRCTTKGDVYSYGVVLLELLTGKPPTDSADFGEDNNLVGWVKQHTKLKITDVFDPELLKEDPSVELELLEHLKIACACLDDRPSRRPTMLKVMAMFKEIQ
# How it was run: as §1
Compound,thermal shift delta Tm (LOC_OS01G01410-cb001),thermal shift delta Tm (LOC_OS01G02750-cb003),thermal shift delta Tm (LOC_OS01G10900-cb004),thermal shift delta Tm (LOC_OS01G13800-cb001),thermal shift delta Tm (LOC_OS01G14860-cb001),thermal shift delta Tm (LOC_OS01G21960-cb002),thermal shift delta Tm (LOC_OS01G39600-cb002),thermal shift delta Tm (LOC_OS01G48390-cb002),thermal shift delta Tm (LOC_OS01G51400-cb002),thermal shift delta Tm (LOC_OS01G52050-cb004)
Cn1ncc(Cl)c1-c1cc(C(=O)N[C@H](CN)Cc2cccc(F)c2)sc1Cl,0.78 °C,2.36 °C,0.19 °C,-0.25 °C,0.67 °C,0.59 °C,-0.1 °C,0.28 °C,0.18 °C,0.5 °C
COc1cc2ncnc(Nc3cccc(Cl)c3)c2cc1OC [AG-1478 (Tyrphostin AG-1478)],1.49 °C,1.82 °C,0.65 °C,0.5 °C,0.56 °C,0.99 °C,1.07 °C,2.73 °C,0.17 °C,1.69 °C
COc1ccc(-c2ccc3c(N4CCOCC4)nc(N4C[C@@H](C)O[C@@H](C)C4)nc3n2)cc1CO,0.64 °C,0.68 °C,0.83 °C,-0.38 °C,0.08 °C,-0.07 °C,-0.02 °C,-0.04 °C,-0.03 °C,0.27 °C
CS(=O)(=O)N1CCN(Cc2cc3nc(-c4cccc5[nH]ncc45)nc(N4CCOCC4)c3s2)CC1 [Pictilisib (GDC-0941)],1.2 °C,0.47 °C,0.85 °C,0.43 °C,1.21 °C,0.24 °C,0.57 °C,2.14 °C,-0.08 °C,-0.11 °C
COc1cc2ncnc(Nc3ccc(F)c(Cl)c3)c2cc1NC(=O)/C=C/CN1CCCCC1,1.07 °C,1.4 °C,1.7 °C,0.04 °C,0.18 °C,1.27 °C,-0.71 °C,0.7 °C,0.66 °C,0.74 °C
CC(C)c1cnn2c(NCc3ccccc3-n3cccn3)nc(OC3CCCNC3)nc12 (stereo not given),0 °C,1.24 °C,0.29 °C,0.99 °C,0.39 °C,1.47 °C,-0.1 °C,0.28 °C,0.35 °C,0.43 °C
COc1cccc(-n2c(=O)[nH]c3cc(Cl)n(-c4ccc(-c5cccc(OC)c5O)cc4)c3c2=O)c1,0.44 °C,1.69 °C,-0.02 °C,0.72 °C,0.13 °C,0.8 °C,-0.12 °C,1.54 °C,0.69 °C,0.03 °C
COc1ncc(-c2ccc3nccc(-c4ccnnc4)c3c2)cc1NS(=O)(=O)c1ccc(F)cc1F,1.94 °C,1.21 °C,0.23 °C,0.27 °C,1.9 °C,1.2 °C,3.65 °C,0.45 °C,0.55 °C,1.09 °C
O=C1NC(=O)/C(=C/c2ccc3nccc(-c4ccncc4)c3c2)S1,1.21 °C,0.63 °C,0.95 °C,0.37 °C,0.98 °C,0.96 °C,1.76 °C,0.2 °C,0.08 °C,0.79 °C
CC(C)c1ccc2oc3nc(N)c(C(=O)O)cc3c(=O)c2c1 [Amlexanox],0.99 °C,0.05 °C,0.62 °C,-0.62 °C,0.4 °C,-0.2 °C,2.5 °C,-0.03 °C,0.2 °C,1.26 °C
Cc1[nH]c(/C=C2\C(=O)Nc3ccc(S(=O)(=O)N(C)c4cccc(Cl)c4)cc32)c(C)c1C(=O)N1CCN(C)CC1,1.44 °C,2.62 °C,0.43 °C,0.07 °C,0.57 °C,0.44 °C,-0.1 °C,0.18 °C,0.14 °C,1.01 °C
C[C@@]1(C(=O)Nc2ccc(F)nc2)CCCN1c1nc(Nc2cc(C3CC3)n[nH]2)c2cccn2n1,1.85 °C,3.65 °C,0.11 °C,0.04 °C,3.52 °C,0.38 °C,4.9 °C,1.12 °C,0.67 °C,0.49 °C
C#Cc1cccc(Nc2ncnc3cc4c(cc23)OCCOCCOCCO4)c1 [Icotinib],-0.52 °C,0.8 °C,0.96 °C,0.01 °C,0.16 °C,0.74 °C,2.84 °C,2.19 °C,0.45 °C,0.36 °C
Cn1cc(/C=C2\C(=O)Nc3cccnc32)c2ccccc21,3.9 °C,0.74 °C,1.42 °C,-0.51 °C,0.68 °C,1.44 °C,-0.03 °C,1.92 °C,0.44 °C,1.86 °C
O=c1c(O)c(-c2ccc(O)c(O)c2)oc2cc(O)cc(O)c12 [Quercetin],3.05 °C,7.25 °C,1.68 °C,1.97 °C,3.55 °C,3.4 °C,6.51 °C,2.95 °C,1.5 °C,6.25 °C
"Cc1[nH]c(/C=C2\C(=O)Nc3ccccc32)c(C)c1CCC(=O)O [Orantinib (TSU-68, SU6668)]",4.79 °C,1.43 °C,0.18 °C,0.08 °C,1.9 °C,2.76 °C,6.8 °C,1.34 °C,0.2 °C,3.61 °C
FC(F)(F)c1ccc(CNc2ccc(Cc3c[nH]c4ncc(Cl)cc34)cn2)cn1 [Pexidartinib (PLX3397)],1.9 °C,3.35 °C,3.09 °C,0.85 °C,1.22 °C,2.07 °C,2.41 °C,6.28 °C,0.37 °C,10.2 °C
COc1cc2c(Oc3ccc(NC(=O)C4(C(=O)Nc5ccc(F)cc5)CC4)cc3F)ccnc2cc1OCCCN1CCOCC1,2.26 °C,3.47 °C,1.69 °C,-0.35 °C,1.69 °C,0.4 °C,0.45 °C,6.85 °C,0.19 °C,4.66 °C
FC(F)(F)c1ccc(/C=C/c2nc(COc3ccc(CCCCn4ccnn4)cc3)co2)cc1 [Mubritinib (TAK 165)],0.34 °C,-0.49 °C,0.23 °C,0.16 °C,0.08 °C,-0.04 °C,-0.52 °C,0.23 °C,-0.08 °C,0.24 °C
